To fix the notation:
T1: RBFOX1 RRM (Homo sapiens, UniProt Q9NWB1 109-208)
T1 sequence: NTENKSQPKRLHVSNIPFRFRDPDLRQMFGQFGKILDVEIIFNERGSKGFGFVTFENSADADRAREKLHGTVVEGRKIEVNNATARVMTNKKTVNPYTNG

B1: UAUUACU (DNA:RNA)
RNA: GGGAGACCGGAAUUCAGAUUGUCCUAUUACUUUAAAUCCCGUCGUAGCCACCA
DNA 1: CAATCTGAATTCCGGTCTCCC
DNA 2: TGGTGGCTACGACGGGATT
B2: AUAAGGU (DNA:RNA)
RNA: B1 RNA with U25A, A26U, U27A, U28A, A29G, C30G
DNA 1: CAATCTGAATTCCGGTCTCCC
DNA 2: TGGTGGCTACGACGGGATT
B3: CCGAAGU (DNA:RNA)
RNA: B1 RNA with U25C, A26C, U27G, U28A, C30G
DNA 1: CAATCTGAATTCCGGTCTCCC
DNA 2: TGGTGGCTACGACGGGATT
B4: AGGUAUU (DNA:RNA)
RNA: B1 RNA with U25A, A26G, U27G, C30U
DNA 1: CAATCTGAATTCCGGTCTCCC
DNA 2: TGGTGGCTACGACGGGATT
B5: UCAUCUG (DNA:RNA)
RNA: B1 RNA with A26C, U27A, A29C, C30U, U31G
DNA 1: CAATCTGAATTCCGGTCTCCC
DNA 2: TGGTGGCTACGACGGGATT
B6: GAGUUUA (DNA:RNA)
RNA: B1 RNA with U25G, U27G, A29U, C30U, U31A
DNA 1: CAATCTGAATTCCGGTCTCCC
DNA 2: TGGTGGCTACGACGGGATT
B7: ACUCUUU (DNA:RNA)
RNA: B1 RNA with U25A, A26C, U28C, A29U, C30U
DNA 1: CAATCTGAATTCCGGTCTCCC
DNA 2: TGGTGGCTACGACGGGATT
B8: AGGUCUA (DNA:RNA)
RNA: B1 RNA with U25A, A26G, U27G, A29C, C30U, U31A
DNA 1: CAATCTGAATTCCGGTCTCCC
DNA 2: TGGTGGCTACGACGGGATT
B9: CGGGAUC (DNA:RNA)
RNA: B1 RNA with U25C, A26G, U27G, U28G, C30U, U31C
DNA 1: CAATCTGAATTCCGGTCTCCC
DNA 2: TGGTGGCTACGACGGGATT
B10: GAGAGUC (DNA:RNA)
RNA: B1 RNA with U25G, U27G, U28A, A29G, C30U, U31C
DNA 1: CAATCTGAATTCCGGTCTCCC
DNA 2: TGGTGGCTACGACGGGATT
B11: CCGAGUC (DNA:RNA)
RNA: GGGAGACCGGAAUUCAGAUUGUCCCCGAGUCUUAAAUCCCGUCGUAGCCACCA
DNA 1: CAATCTGAATTCCGGTCTCCC
DNA 2: TGGTGGCTACGACGGGATT
B12: CCGGAUC (DNA:RNA)
RNA: B11 RNA with A28G, G29A
DNA 1: CAATCTGAATTCCGGTCTCCC
DNA 2: TGGTGGCTACGACGGGATT
B13: CGGAAUC (DNA:RNA)
RNA: B11 RNA with C26G, G29A
DNA 1: CAATCTGAATTCCGGTCTCCC
DNA 2: TGGTGGCTACGACGGGATT
B14: GAGUCUC (DNA:RNA)
RNA: B11 RNA with C25G, C26A, A28U, G29C
DNA 1: CAATCTGAATTCCGGTCTCCC
DNA 2: TGGTGGCTACGACGGGATT

Where a chain is given by its changes, count along the chain named. Whole data set: some 16,000 sequences, median “ka relative to ugcaugu” near 0.0091, cut for the highest 2% near 0.032. Only a selection was taken, and the highest values are over-represented in it overall.

Data on 14 molecules can be found in PMC9911399, “Two distinct binding modes provide the RNA-binding protein RbFox with extraordinary sequence specificity”.

The test has as its target T1, RBFOX1 RRM. Briefly: EMSA; HiTS-Eq, 1 nM pool, 10 min; buffer printed only for the single-RNA assays: 10 mM Tris pH 7.5, 150 mM NaCl, 3.4 mM EDTA, 0.001% NP-40, 30 C. The note with it: tags: His6 N-terminal (pET28a); label: 5' 32P. The method in brief:
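Relative association constants, normalised to the cognate motif, were derived by comparing read counts of each RNA species with those of the control reaction. The RNA sequenced was the free fraction, separated by 8% native PAGE after a 10 min equilibration in 50 µL of 1 nM 5′-radiolabelled RNA (7 randomized nucleotides) with increasing concentrations of purified wild-type or mutant RbFox RRM.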
(A gel shift assay detects complexes by their altered migration in electrophoresis.)
For the molecule B1, the binding signal was 0.00399 KA relative to UGCAUGU.

With B2, the binding signal was 0.00979 KA relative to UGCAUGU.

B3: the binding signal was 0.00878 KA relative to UGCAUGU.

Turning to B4, the binding signal is 0.0064 KA relative to UGCAUGU.

As for B5, the binding signal was 0.00773 KA relative to UGCAUGU.

Consider B6, for which the binding signal was 0.00687 KA relative to UGCAUGU.

As to B7, the binding signal is 0.00357 KA relative to UGCAUGU.

Consider B8, for which the binding signal is 0.00527 KA relative to UGCAUGU.

For the molecule B9, the binding signal is 0.0318 KA relative to UGCAUGU.

Turning to B10, the binding signal was 0.0183 KA relative to UGCAUGU.

In the case of B11, the binding signal is 0.0112 KA relative to UGCAUGU.

Turning to B12, the binding signal is 0.0104 KA relative to UGCAUGU.

Turning to B13, the binding signal is 0.0233 KA relative to UGCAUGU.

Consider B14, for which the binding signal was 0.032 KA relative to UGCAUGU.
